Reference: PubChem BioAssay (EPA / NIEHS)
Activity calls are given as the source filed them. How the source made its calls: active means hit-call score of the fitted dose curve at least 0.9, where 1 is the maximum; inactive means score below 0.9.

Key:
[1] = target: Transcription factor E2F1 (Homo sapiens) (UniProt Q01094); assay: ATG_E2F_CIS: Attagene CIS-FACTORIAL HepG2 Assay for human E2F Transcription Factor 1 (AID 2282935); settings: HepG2 Attagene cis-reporter, E2F reporter RNA transcripts; actives raise or lower the signal
Outline: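 Measures reporter transcript levels via RT-PCR with capillary electrophoresis detection in HepG2 cells harboring cis-regulated reporter units; 24 h post-dose; bidirectional curve fitting with DMSO as baseline.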

[2] = ATG_E_Box_CIS: Attagene CIS-FACTORIAL HepG2 Assay for human Enhancer Box (E-box) (AID 2282936); settings: HepG2 E-box cis-reporter transcription, actives raise or lower the signal
Outline: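 First, HepG2 cells receive multiple cis-regulated reporter constructs by transient transfection. Next, chemicals are applied for 24 h. Finally, reporter mRNA is quantified via RT-PCR and capillary electrophoresis, with DMSO as baseline.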

[3] = ATG_M_61_CIS: Attagene CIS-FACTORIAL HepG2 Assay for M61 Transcription Factor (Internal Marker) (AID 2282937); settings: HepG2 Attagene CIS-FACTORIAL M61 internal marker reporter; actives raise or lower the signal
Outline: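 Using transiently transfected HepG2 liver cells, reporter transcript levels were assessed 24 h post-dosing by RT-PCR and capillary electrophoresis. Changes in either direction were fitted relative to DMSO controls.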

[4] = ATG_EGR_CIS: Attagene CIS-FACTORIAL HepG2 Assay for human Early Growth Response 1 (EGR1) (AID 2282938); settings: HepG2 Attagene CIS-FACTORIAL EGR reporter mRNA; actives raise or lower the signal
Outline: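 Fluorescent capillary-electrophoresis signal of reporter cDNA fragments serves as read-out. HepG2 cells bear transiently transfected cis-promoter reporter units and are exposed 24 h; gain- or loss-of-signal is fitted against DMSO.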

[5] = ATG_M_19_CIS: Attagene CIS-FACTORIAL HepG2 Assay for M19 Transcription Factor (Internal Marker) (AID 2282939); settings: HepG2 Attagene CIS-FACTORIAL M19 internal marker reporter; actives raise or lower the signal
Outline: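 Readout: fluorescent reporter-transcript fragments by capillary electrophoresis after RT-PCR. Human HepG2 liver cells carried transfected MRTU constructs reporting endogenous transcription-factor activity; exposure 24 h. Gain or loss of signal fitted relative to DMSO.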

[6] = ATG_Ets_CIS: Attagene CIS-FACTORIAL HepG2 Assay for human Erythroblast Transformation Specific (ETS) (AID 2282941); settings: HepG2 ETS cis-reporter transcription, actives raise or lower the signal
Outline: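 After transient cis-reporter transfection, HepG2 cells receive test chemical for 24 h. Reporter mRNA levels, measured by RT-PCR and capillary electrophoresis fluorescence, are analysed bidirectionally relative to the DMSO baseline.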

[7] = target: Hepatocyte nuclear factor 3-beta (Homo sapiens) (UniProt Q9Y261); assay: ATG_FoxA2_CIS: Attagene CIS-FACTORIAL HepG2 Assay for human Forkhead box A2 (FOXA2) (AID 2282942); settings: HepG2 cis-reporter transcription factor activity, 24 h; actives raise or lower the signal
Outline: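 Fluorescence signal of reporter cDNA fragments, separated by capillary electrophoresis, reflects endogenous transcription factor activity in transfected HepG2 after 24 h. Both increases and decreases fitted against DMSO.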

[8] = ATG_FoxO_CIS: Attagene CIS-FACTORIAL HepG2 Assay for human Forkhead box O (FoxO) (AID 2282943); settings: HepG2 Attagene cis-reporter, FoxO element, mRNA; actives raise or lower the signal
Outline: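 HepG2 cells transiently transfected with cis-element-driven reporter units report endogenous FoxO activity. After 24 h chemical exposure, reporter mRNA quantified by RT-PCR, fluorescent labeling, HpaI digestion and capillary electrophoresis; bidirectional fit versus DMSO.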

[9] = ATG_GATA_CIS: Attagene CIS-FACTORIAL HepG2 Assay for human GATA Binding Protein (AID 2282944); settings: HepG2 GATA cis-element reporter, Attagene multiplex mRNA; actives raise or lower the signal
Outline: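 Read-out: fluorescent reporter mRNA fragments resolved by capillary electrophoresis after RT-PCR. Human liver HepG2 cells carried transiently transfected cis-regulated reporter constructs; chemicals incubated 24 h; gain or loss of signal fitted relative to DMSO.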

[10] = ATG_GLI_CIS: Attagene CIS-FACTORIAL HepG2 Assay for human Zinc Finger Protein GLI1 (AID 2282945); settings: HepG2, Attagene cis-factorial reporter mRNA, GLI element; actives raise or lower the signal
Outline: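 Transiently transfected HepG2 cells report endogenous transcription factor activity via cis-element-driven reporter units. After 24 h compound exposure, reporter mRNA was measured by RT-PCR with capillary electrophoresis; bidirectional fitting against DMSO baseline.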

[11] = ATG_ISRE_CIS: Attagene CIS-FACTORIAL HepG2 Assay for human Interferon Regulatory Factor 1 (IRF1) binding to an Interferon-Stimulated Response Element (ISRE) (AID 2282948); settings: HepG2 ISRE cis-reporter (Attagene), mRNA transcription readout; actives raise or lower the signal
Outline: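 Quantitation relies on labelled RT-PCR fragments separated by capillary electrophoresis. Human HepG2 cells bearing cis-promoter reporter constructs were treated 24 h; DMSO served as baseline for bidirectional fitting.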

[12] = ATG_M_32_CIS: Attagene CIS-FACTORIAL HepG2 Assay for M32 Transcription Factor (Internal Marker) (AID 2282949); settings: HepG2 Attagene cis-factorial M32 reporter, mRNA; actives raise or lower the signal;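 further: background control marker of the multiplexed CIS panel rather than a real target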
Outline: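 Internal background marker read-out: RT-PCR/capillary electrophoresis fluorescence of reporter transcripts from transiently transfected HepG2 cells after 24 h chemical exposure. Activity fitted bidirectionally relative to DMSO negative control.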

[13] = ATG_M_06_CIS: Attagene CIS-FACTORIAL HepG2 Assay for M06 Transcription Factor (Internal Marker) (AID 2282950); settings: HepG2 Attagene CIS-FACTORIAL M06 internal marker reporter; actives raise or lower the signal
Outline: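 Terse: HepG2, transient MRTU transfection (FuGene 6), 24 h dosing; total RNA, oligo(dT) RT, PCR, FAM label, HpaI cut, capillary electrophoresis; bidirectional fit vs DMSO baseline; background-control endpoint.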

[14] = target: Hypoxia-inducible factor 1-alpha (Homo sapiens) (UniProt Q16665); assay: ATG_HIF1a_CIS: Attagene CIS-FACTORIAL HepG2 Assay for human Hypoxia Inducible Factor 1 (HIF1A) (AID 2282951); settings: HepG2 Attagene cis-factorial HIF1a reporter transcription; actives raise or lower the signal
Outline: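 Endogenous-TF cis reporter readout, human HepG2 cells, 24 h incubation; mRNA detected via RT-PCR and capillary electrophoresis fluorescence; DMSO-normalised bidirectional fitting.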

[15] = target: Hepatocyte nuclear factor 6 (Homo sapiens) (UniProt Q9UBC0); assay: ATG_HNF6_CIS: Attagene CIS-FACTORIAL HepG2 Assay for human Hepatocyte Nuclear Factor 6 (HNF6) (AID 2282952); settings: HepG2 Attagene cis-factorial HNF6 reporter transcription; actives raise or lower the signal
Outline: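 Transiently transfected HepG2 cells expressing cis-regulated reporter transcription units were exposed to chemical for 24 h in a 24-well format. Reporter transcript abundance was determined by fluorescence capillary electrophoresis.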

[16] = target: Heat shock factor protein 1 (Homo sapiens) (UniProt Q00613); assay: ATG_HSE_CIS: Attagene CIS-FACTORIAL HepG2 Assay for human Heat Shock Transcription Factor 1 (HSE) (AID 2282953); settings: HepG2 HSE cis-reporter, Attagene RNA transcription; actives raise or lower the signal
Outline: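 Read-out: fluorescence of reporter-specific RT-PCR fragments separated by capillary electrophoresis. HepG2 carrying transfected cis-element reporter units; 24 h dosing; activity fitted in both directions relative to DMSO baseline.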

[17] = ATG_MRE_CIS: Attagene CIS-FACTORIAL HepG2 Assay for human Metal Responsive Element (MRE) (AID 2282954); settings: HepG2 MRE cis-reporter transcription, Attagene multiplex; actives raise or lower the signal
Outline: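 Fluorescent reporter fragments separated by capillary electrophoresis give mRNA induction for the MRE unit after 24 h treatment of transfected HepG2 cells. Endogenous transcription-factor activity is read; DMSO serves as negative control and baseline.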

[18] = ATG_ERE_CIS: Attagene CIS-FACTORIAL HepG2 Assay for Estrogen Response Element (ERE) (AID 2282940); settings: HepG2 ERE cis-reporter, Attagene RNA transcript; actives raise or lower the signal
Outline: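 Readout: reporter mRNA induction by RT-PCR, FAM-labelled primer extension, HpaI digestion and capillary electrophoresis, 24 h after dosing transfected HepG2 cells. Endogenous transcription factors act on cis-element-regulated reporters. Gain or loss fitted against DMSO.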

[19] = target: Bile acid receptor (Homo sapiens) (UniProt Q96RI1); assay: ATG_IR1_CIS: Attagene CIS-FACTORIAL HepG2 Assay for human Nuclear Receptor Subfamily 1 Group H Member 4 (NR1H4), IR1 submotif (AID 2282946); settings: IR1 reporter transcription, actives raise or lower the signal
Outline: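 HepG2 cells transiently transfected with multiple cis-promoter-driven reporter units to measure endogenous transcription factor activity; 24 h exposure. Reporter mRNA read by RT-PCR, FAM labelling, HpaI digestion and capillary electrophoresis. Bidirectional fit versus DMSO.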

[20] = ATG_GRE_CIS: Attagene CIS-FACTORIAL HepG2 Assay for human Glucocorticoid Response Elements (GRE) (AID 2282947); settings: HepG2 GRE cis-reporter, Attagene multiplex mRNA; actives raise or lower the signal
Outline: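 Endogenous transcription factor activity is read through cis-element reporter constructs transiently transfected into HepG2 cells. After 24 h treatment, labelled RT-PCR products are resolved by capillary electrophoresis; DMSO sets baseline for bidirectional curve fitting.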

Measured: outcome

Chain of Bile acid receptor (Homo sapiens) (Q96RI1 whole entry, looked up): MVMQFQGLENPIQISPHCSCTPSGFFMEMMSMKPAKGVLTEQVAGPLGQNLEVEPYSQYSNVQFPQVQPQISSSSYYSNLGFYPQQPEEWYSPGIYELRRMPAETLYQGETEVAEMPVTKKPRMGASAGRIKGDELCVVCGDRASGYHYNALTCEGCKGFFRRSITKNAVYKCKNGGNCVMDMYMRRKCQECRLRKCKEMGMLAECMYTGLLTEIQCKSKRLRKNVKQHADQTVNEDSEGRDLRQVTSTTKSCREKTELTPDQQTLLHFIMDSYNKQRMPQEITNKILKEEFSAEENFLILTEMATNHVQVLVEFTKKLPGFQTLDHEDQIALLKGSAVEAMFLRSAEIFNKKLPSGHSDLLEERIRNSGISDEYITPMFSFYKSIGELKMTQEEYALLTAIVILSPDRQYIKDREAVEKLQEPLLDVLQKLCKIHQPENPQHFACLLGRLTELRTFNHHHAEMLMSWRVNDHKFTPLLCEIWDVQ
Chain of Hepatocyte nuclear factor 6 (Homo sapiens) (Q9UBC0 whole entry, looked up): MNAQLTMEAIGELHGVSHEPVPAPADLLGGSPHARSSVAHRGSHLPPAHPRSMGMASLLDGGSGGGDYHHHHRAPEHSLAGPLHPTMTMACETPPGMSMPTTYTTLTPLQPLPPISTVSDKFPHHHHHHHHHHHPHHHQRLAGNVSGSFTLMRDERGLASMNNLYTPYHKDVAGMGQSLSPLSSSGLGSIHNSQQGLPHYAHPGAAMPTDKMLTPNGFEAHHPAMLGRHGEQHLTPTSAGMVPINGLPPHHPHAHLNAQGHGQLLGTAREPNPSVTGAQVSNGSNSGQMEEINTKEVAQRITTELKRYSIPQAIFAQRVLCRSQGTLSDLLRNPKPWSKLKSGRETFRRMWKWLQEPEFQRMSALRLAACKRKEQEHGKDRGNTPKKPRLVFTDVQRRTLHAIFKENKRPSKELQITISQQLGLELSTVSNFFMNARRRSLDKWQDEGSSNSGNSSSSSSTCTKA
Chain of Heat shock factor protein 1 (Homo sapiens) (Q00613 whole entry, looked up, the tested form may be a part): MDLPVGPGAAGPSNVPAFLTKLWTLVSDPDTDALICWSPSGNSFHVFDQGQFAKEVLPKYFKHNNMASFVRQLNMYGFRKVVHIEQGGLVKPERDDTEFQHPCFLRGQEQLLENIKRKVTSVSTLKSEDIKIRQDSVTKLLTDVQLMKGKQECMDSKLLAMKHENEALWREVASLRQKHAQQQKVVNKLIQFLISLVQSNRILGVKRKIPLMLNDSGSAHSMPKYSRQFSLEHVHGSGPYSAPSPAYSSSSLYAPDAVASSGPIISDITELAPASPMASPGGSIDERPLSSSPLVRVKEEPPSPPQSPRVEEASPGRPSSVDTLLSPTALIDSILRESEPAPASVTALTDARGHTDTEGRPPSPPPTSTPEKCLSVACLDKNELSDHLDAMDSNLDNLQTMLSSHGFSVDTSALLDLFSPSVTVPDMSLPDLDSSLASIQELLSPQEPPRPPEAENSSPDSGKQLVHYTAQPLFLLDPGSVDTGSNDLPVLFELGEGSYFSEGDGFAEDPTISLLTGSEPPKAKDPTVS
Chain of Hypoxia-inducible factor 1-alpha (Homo sapiens) (Q16665 whole entry, looked up): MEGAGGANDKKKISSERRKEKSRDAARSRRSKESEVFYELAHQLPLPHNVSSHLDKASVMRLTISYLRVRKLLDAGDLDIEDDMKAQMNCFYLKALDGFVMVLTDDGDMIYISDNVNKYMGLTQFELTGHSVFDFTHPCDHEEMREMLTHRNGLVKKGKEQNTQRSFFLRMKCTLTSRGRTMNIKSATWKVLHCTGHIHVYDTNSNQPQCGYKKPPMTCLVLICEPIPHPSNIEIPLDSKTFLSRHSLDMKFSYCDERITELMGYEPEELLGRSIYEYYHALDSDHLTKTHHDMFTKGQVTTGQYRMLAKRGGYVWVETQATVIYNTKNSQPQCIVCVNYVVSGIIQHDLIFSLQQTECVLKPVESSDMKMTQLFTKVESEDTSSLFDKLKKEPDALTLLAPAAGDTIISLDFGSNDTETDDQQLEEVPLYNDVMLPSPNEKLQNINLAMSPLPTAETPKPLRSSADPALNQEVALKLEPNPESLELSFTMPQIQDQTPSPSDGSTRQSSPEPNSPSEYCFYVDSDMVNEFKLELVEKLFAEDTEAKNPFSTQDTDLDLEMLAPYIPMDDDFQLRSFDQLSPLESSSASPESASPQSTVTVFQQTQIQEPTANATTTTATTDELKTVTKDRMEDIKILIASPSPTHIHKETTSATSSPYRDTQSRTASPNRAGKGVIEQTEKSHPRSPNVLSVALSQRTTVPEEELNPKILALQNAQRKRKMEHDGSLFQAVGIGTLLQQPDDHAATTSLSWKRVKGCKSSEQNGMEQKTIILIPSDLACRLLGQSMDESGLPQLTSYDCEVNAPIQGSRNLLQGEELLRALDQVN
Chain of Hepatocyte nuclear factor 3-beta (Homo sapiens) (Q9Y261 whole entry, looked up, the tested form may be a part): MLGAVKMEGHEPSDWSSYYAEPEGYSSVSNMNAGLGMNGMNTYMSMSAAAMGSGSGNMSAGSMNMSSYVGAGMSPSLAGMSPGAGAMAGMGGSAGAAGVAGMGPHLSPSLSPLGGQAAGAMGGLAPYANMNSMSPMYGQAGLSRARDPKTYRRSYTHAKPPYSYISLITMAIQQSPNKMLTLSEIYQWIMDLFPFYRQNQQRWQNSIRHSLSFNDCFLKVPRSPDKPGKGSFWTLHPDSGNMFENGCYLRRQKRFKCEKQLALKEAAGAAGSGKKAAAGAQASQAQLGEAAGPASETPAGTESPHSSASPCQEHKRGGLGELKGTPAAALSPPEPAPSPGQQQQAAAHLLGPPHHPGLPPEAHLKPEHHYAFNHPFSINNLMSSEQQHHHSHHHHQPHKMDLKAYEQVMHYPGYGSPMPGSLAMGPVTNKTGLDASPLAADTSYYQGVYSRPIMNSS
Chain of Transcription factor E2F1 (Homo sapiens) (Q01094 whole entry, looked up): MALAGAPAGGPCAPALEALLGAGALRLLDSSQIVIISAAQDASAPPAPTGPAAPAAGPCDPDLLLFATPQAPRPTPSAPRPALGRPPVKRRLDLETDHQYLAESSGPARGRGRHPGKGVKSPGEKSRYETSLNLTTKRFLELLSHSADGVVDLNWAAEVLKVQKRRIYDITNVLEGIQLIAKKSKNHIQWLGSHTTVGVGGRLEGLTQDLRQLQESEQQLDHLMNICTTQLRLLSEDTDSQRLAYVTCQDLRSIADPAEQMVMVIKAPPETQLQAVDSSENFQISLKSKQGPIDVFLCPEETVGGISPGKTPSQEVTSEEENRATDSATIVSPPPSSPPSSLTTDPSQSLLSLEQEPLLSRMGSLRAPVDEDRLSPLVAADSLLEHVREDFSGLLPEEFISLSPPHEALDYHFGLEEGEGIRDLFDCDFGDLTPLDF

CCC(C)(C)C1CCC(O)CC1 (configuration not stated)
inactive: [1] | [2] | [3] | [4] | [5] | [6] | [7] | [8] | [9] | [10] | [11] | [12] | [13] | [14] | [15] | [16] | [17]

Cc1cc(C)c(O)c(C)c1
inactive: [1] | [2] | [3] | [4] | [5] | [18] | [6] | [7] | [8] | [10] | [19] | [11] | [12] | [13] | [14] | [16] | [17]

CC(O)CO (configuration not stated)
inactive: [1] | [2] | [3] | [4] | [5] | [18] | [6] | [7] | [8] | [10] | [19] | [11] | [12] | [13] | [14] | [16] | [17]

CCCCCCCCCCCCN1CCCC1=O
inactive: [1] | [2] | [3] | [4] | [5] | [18] | [6] | [7] | [8] | [10] | [19] | [11] | [12] | [13] | [14] | [16] | [17]

CCCCCCCCOC(=O)CCCCCCCCC(=O)OCCCCCCCC
inactive: [1] | [2] | [3] | [4] | [5] | [18] | [6] | [7] | [8] | [9] | [10] | [19] | [11] | [12] | [13] | [14] | [16] | [17]

CCCCCCCC(=O)O
inactive: [1] | [2] | [3] | [4] | [5] | [18] | [6] | [7] | [8] | [10] | [20] | [11] | [12] | [13] | [14] | [15] | [16] | [17]

O=C(OCCOCCOC(=O)c1ccccc1)c1ccccc1
inactive: [1] | [2] | [3] | [4] | [5] | [18] | [6] | [7] | [8] | [10] | [19] | [11] | [12] | [13] | [14] | [15] | [16] | [17]
